Screening results as filed in PubChem BioAssay.
Casp6 inh: caspase-6 (human) enzyme inhibition; inhibition, % at 12.5 µM; P55212; purified caspase-6, Z-VEID-R110 cleavage fluorescence; 0.53% of 350,000 active;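 active means mean inhibition across replicates at least about 35%, with every replicate also reaching that limit, limit read from the data; inconclusive means only one of the two criteria met; inactive means neither criterion met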;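 further: 0% = median of neutral control wells and 100% = no fluorescence left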
NSD2 inh: blocks human histone methyltransferase NSD2 | NSD2 peptide methylation, AlphaScreen, 120 min | inhibition, % at 12.5 µM | 0.54% of 310,000 active | AID 743445; in the data active means inhibition above about 50%
CFTR F508del cor: correctors of CFTR F508del function in bronchial epithelial cells; CFBE cells, YFP halide quenching; stimulated with forskolin plus potentiator P3; % fluorescence drop versus neutral controls; 0.36% of 350,000 active; activity (quench increase), % at 7.58 µM;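 active means mean added fluorescence quench of at least 8% versus neutral control, with both replicates also reaching 8%; inconclusive means only one of the mean or replicate conditions met; inactive means mean below 8% and not both replicates reaching 8%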;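 further: cells transiently co-express mutant CFTR-F508del with the halide-sensitive YFP; corrector assay measuring rescue of mutant channel to the surface after 24 h compound exposure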
HIV Env fusion: inhibitors of HIV Env-mediated cell fusion. 1.1% of 360,000 active. HeLa-JRFL Env/CEM21 cell fusion, luciferase. AID 651610. inhibition, % at 12.3 µM;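 active means mean replicate inhibition score of at least 50 and every replicate individually at or above 50; inconclusive means only one of the two criteria met; inactive means mean below 50 and not all replicates reaching 50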;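 further: 0% = plate neutral controls and 100% = maraviroc near 300 nM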
PglD inh: blocks C. jejuni PglD acetyltransferase activity; purified PglD enzyme, DTNB colorimetric CoA detection; inhibition, % at 12.5 µM; 0.098% of 360,000 active; AID 602405; in the data active means inhibition above about 16%, passing the limit was not always enough; inconclusive means no clear call, values can overlap the other calls
ALR inh: blocks human ALR sulfhydryl oxidase activity | 3.8% of 290,000 active | purified ALR, DTT oxidation, H2O2 HRP-luminol luminescence | P55789 | inhibition, % (test concentration not listed) | AID 485317;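 active means mean replicate inhibition above about 79%, with every replicate also reaching it, limit read from the data; inconclusive means only one of the two criteria met; inactive means mean below limit and not every replicate reaching it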
* hit, by the source's call; ? = inconclusive; · = no result shown; [ ] = remark or other dose. Shown are actives, neighbours in structure and some others; about 4.1% of the full set was active somewhere.

SMILES	Casp6 inh	NSD2 inh	CFTR F508del cor	HIV Env fusion	PglD inh	ALR inh
COc1ccc(NC(=O)c2ccccc2NC(=O)c2ccco2)c(OC)c1	·	-3	·	·	1	0
Cc1nc(-c2cccc(N)c2)cs1	-4	·	0	-4	-1	99*
Cc1cc(C)c(C)c(S(=O)(=O)N2CCC(C(=O)Nc3ccc(S(=O)(=O)N4CCOCC4)cc3)CC2)c1C	1	-5	2	57*	1	-2
O=C(NCC(=O)N1CC=C(c2ccccc2)CC1)c1ccccc1Br	80*	-3	2	-18	-3	-4
CCCCNC(=O)c1ccc2nc(-c3ccco3)c(-c3ccco3)nc2c1	72*	·	-1	1	-7	-236
COCC(=O)Nc1ccc2c(c1)OC[C@@H](C)N(CCc1ccccc1)C[C@@H](C)[C@H](OC)CN(C)C2=O	-2	·	4	-3[16.7 µM]	3	·
Cc1cccc(N2CSC3=C(C#N)C(c4ccc(C)o4)CC(=O)N3C2)c1 (stereo unspecified)	·	·	·	·	·	99*
CC(=O)Nc1ccc(/C(N=Nc2ccccc2)=N/N=C(N)N)cc1	-2	7	-1	-27	·	·
O=c1cc(-c2ccc(O)cc2)oc2c(O)c(O)c(O)c(O)c12	63*	·	-2	·	-2	86*
C[C@@H]1CN([C@@H](C)CO)C(=O)c2cc(NC(=O)CCCN(C)C)ccc2O[C@@H]1CN(C)C(=O)Nc1ccc2c(c1)OCO2	3	·	-3	·	·	·
CC=Cc1ccc2n(c1=O)C[C@@H]1[C@@H](CO)[C@H](C(=O)NCC(F)(F)F)[C@H]2N1C(=O)C1CCCC1 (mixture of isomers)	0	·	3	·	·	·
C[C@@H]1CCCCO[C@@H](CN(C)Cc2ccccc2)[C@H](C)CN([C@H](C)CO)C(=O)c2cc(NC(=O)Nc3ccc(F)cc3)ccc2O1	-1	·	1	-26[16.7 µM]	-3	·
COc1ccc(NC(=O)N(C)C[C@@H]2Oc3ccc(NC(=O)C4CC4)cc3C(=O)N([C@@H](C)CO)C[C@H]2C)cc1	0	·	0	13[16.7 µM]	0	·
O=C(NCC(=O)N(c1ccccc1)C(C(=O)NC1CCCCC1)c1cccnc1)c1cccs1 (stereo unspecified)	-2	-1	-1	56*	2	-1
C=CCn1c(SCC(=O)Nc2ccccc2F)nnc1C(C)NC(=O)c1ccccc1F (stereo unspecified)	3	-4	0	-2	-1	1
COc1ccc(NC(=O)N(C)C[C@@H]2OCCCC[C@@H](C)Oc3ccc(NS(=O)(=O)c4ccc(F)cc4)cc3C(=O)N([C@H](C)CO)C[C@@H]2C)cc1	2	·	0	-16[16.7 µM]	-4	·
CC(=O)Nc1ccc(NC(=O)CSc2nnc(-c3cccnc3)o2)cc1	3	-5	-2	43	1	98*
Cc1cc2c(s1)Nc1ccccc1N=C2N1CCN(C)CC1	-3	·	9.4*	-314	3	94*
COc1ccc(N2CCN(C(=O)CN(C)S(=O)(=O)c3cccs3)CC2)cc1	-1	5	-1	5	4	99*
O=C(Nc1ccccc1)N1CCCCN2[C@@H](CO)[C@H](c3ccc(C#Cc4ccccc4)cc3)[C@@H]2C1	1	·	8.1*	·	-4	·
CCCCc1nnc(NC(=O)CSc2nc(O)c(Cc3ccccc3)c(=O)[nH]2)s1	5	13	1	5	·	99*
O=C(c1ccco1)N1CCN=C1SCc1ccccc1F	5	·	4	-11	-8	95*
C[C@@H]1CCCCO[C@@H](CN(C)CC2CC2)[C@H](C)CN([C@H](C)CO)C(=O)c2cc(NS(C)(=O)=O)ccc2O1	2	·	1	-4[16.7 µM]	2	·
O=C1CSC(c2cccs2)N1c1ccccc1 (stereo unspecified)	2	-3	-3	·	0	·
COc1ccc(C2=Nn3c(nnc3-c3ccccc3F)SC2)cc1OC1CCCC1	1	·	13*	-79	-2	-4
SMILES	Casp6 inh	NSD2 inh	CFTR F508del cor	HIV Env fusion	PglD inh	ALR inh
CCn1cc(C(=O)NC(=S)Nc2ccccc2Br)cn1	-4	0	5	·	·	30
COC(=O)c1cc(N=Nc2c(C)[nH]c3ccccc23)cc(C(=O)OC)c1	4	2	1	4	3	-10
COc1ccc(OC)c2[nH]c(C(=O)N/N=C/c3ccccc3O)cc12	-11	3	14*	20	-4	-39
CCOc1cc(/C=N/NC(=O)CCCC(=O)NC2CCCCC2)ccc1O	0	-1	·	6	-5	99*
Cc1ccccc1S(=O)(=O)NNC(=O)C(=O)NNc1ccccn1	·	0	·	·	-1	99*
CC1(c2cnc(Nc3ccccc3)s2)CCC(=O)O1 (stereo unspecified)	·	1	·	-25	-1	97*
CC(=O)N[C@H]1CC[C@@H](CCNC(=O)C2CCCC2)O[C@@H]1CO	10	·	1	14[16.7 µM]	1	·
Cn1ccnc1SCC(=O)Nc1ccc2ccccc2c1	·	·	·	·	·	11
Nc1nc(Nc2ccc(Cl)cc2)n[nH]1	·	0	·	·	-2	99*
CO[C@H]1CN(C)C(=O)c2cc(NC(=O)CC(F)(F)F)ccc2OC[C@H](C)NC[C@@H]1C	-2	·	1	·	·	·
CCCNC(=O)Nc1ccc2c(c1)OC[C@H](C)N(C(=O)CC)C[C@H](C)[C@@H](OC)CN(C)C2=O	-4	·	3	·	·	·
O=C(C[C@@H]1CC[C@@H]2[C@H](COC[C@@H](O)CN2Cc2cccc(-c3ccncc3)c2)O1)N1CCOCC1	4	·	-3	-4[16.7 µM]	4	·
Cc1ccc2nc(NCCCO)[nH]c2c1	·	-1	·	-102	6	97*
CCn1c(CNc2nc3ccccc3n2C(C)C)nc2ccccc21	·	·	·	16	7	98*
C[C@@H]1CN([C@@H](C)CO)C(=O)c2cc(NC(=O)CCCN(C)C)ccc2O[C@@H](C)CCCCO[C@@H]1CN(C)S(=O)(=O)c1ccc(F)cc1	0	·	1	19[16.7 µM]	-3	·
CCCC#Cc1ccc([C@@H]2[C@H]3CN(C(=O)c4cccnc4)CC(=O)N3[C@H]2CO)cc1	0	·	2	·	·	·
OCc1ccc(N=Nc2ccccc2)cc1	0	0	1	-80	0	-10
COCC(=O)N1C[C@H](C)[C@@H](OC)CN(C)C(=O)c2cc(NC(=O)Nc3cccc(F)c3)ccc2OC[C@@H]1C	1	·	-2	·	·	·
O=C1OC(c2ccccc2)=N/C1=C\C=C\c1ccco1	56*	2	0	0	·	·
CSc1ccc(CN2CCC2(C)C(=O)Nc2cccc(NS(C)(=O)=O)c2)cc1 (stereo unspecified)	41*	6	-2	76*	-2	·
COc1cc(OC)cc(C(=O)NC(=S)Nc2ccc3oc(=O)ccc3c2)c1	-2	21	9.6*	-6	1	1
